# PubChem BioAssay AID1645860 (Buhrlage Lab, Dana-Farber Cancer Institute and Novartis …, 2021)
# In all, about 47,000 compounds went through this assay and about 2,500 (5.3%) were called active. This excerpt belongs to a sample that is enriched for actives. Unmarked numbers belong to inactive results. Rule as the data show it: active = inhibition above about 30%; inactive = the rest.
# Molecular target: Ubiquitin carboxyl-terminal hydrolase 30 (Homo sapiens) (UniProt Q70CQ3)
# Test: inhibitors of human USP30 deubiquitinase (AID 1645860)
# Details: purified USP30, Ub-rhodamine cleavage fluorescence; at 25 µM; active compounds read high
# Chain of Ubiquitin carboxyl-terminal hydrolase 30 (Homo sapiens) (Q70CQ3 whole entry, looked up): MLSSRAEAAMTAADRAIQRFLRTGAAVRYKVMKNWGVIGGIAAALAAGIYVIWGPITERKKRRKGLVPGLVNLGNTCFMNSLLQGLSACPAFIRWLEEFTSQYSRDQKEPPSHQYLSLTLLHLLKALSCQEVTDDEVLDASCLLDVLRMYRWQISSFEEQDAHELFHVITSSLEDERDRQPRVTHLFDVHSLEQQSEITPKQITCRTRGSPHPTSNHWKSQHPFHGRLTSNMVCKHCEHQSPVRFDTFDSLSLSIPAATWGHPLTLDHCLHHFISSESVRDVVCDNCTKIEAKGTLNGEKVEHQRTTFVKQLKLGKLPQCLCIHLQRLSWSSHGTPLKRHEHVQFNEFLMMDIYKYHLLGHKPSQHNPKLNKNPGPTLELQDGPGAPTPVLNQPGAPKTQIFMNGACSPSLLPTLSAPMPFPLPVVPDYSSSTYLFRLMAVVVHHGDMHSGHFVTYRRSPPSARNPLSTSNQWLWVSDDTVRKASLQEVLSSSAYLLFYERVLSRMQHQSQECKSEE
row,SMILES,inhibition
1,O=C(c1nc(-c2cnccn2)no1)N1CCN(c2ccccc2F)CC1,-11.4%
2,COc1ccc(-c2nc3c(c(=O)c4ccccc4n3C)c(=O)n2CCc2ccc(OC)c(OC)c2)cc1,7.98%
3,O=C(Cc1nc(-c2ccccn2)n[nH]1)NC1CCCCCC1,-21.9%
4,Cc1cccc(NS(=O)(=O)c2ccc3nnc(C)n3c2)c1,-4.01%
5,COc1ccccc1OCCC(=O)Nc1cccc(S(=O)(=O)N(C)C)c1,11.1%
6,CNc1cc(C2CCCN2C(=O)c2cc3c([nH]c2=O)CCC3)ccn1 (stereo unspecified),-20.8%
7,Cc1ccc(C(C)C(=O)N2CCC(c3nc4ccccc4cc3C(N)=O)CC2)cc1 (stereo unspecified),-3.47%
8,Cc1cccc(CN2CCN(CC(=O)NCCN3CCOCC3)C2=O)c1,-2.8%
9,CC(C)=CCc1cc(O)ccc1O,0.263%
10,O=C(Nc1cccc(-c2cccc(F)c2)c1)C1CCN(Cc2cccc3c2OCO3)CC1,36.9% (active)
11,CSc1ncccc1C(=O)Nc1ccnn1C(C)c1ccncc1 (stereo unspecified),-23%
12,COc1cccc(C2C(C(=O)Nc3ccccc3C)=C(C)Nc3ncnn32)c1OCc1ccccc1 (stereo unspecified),-8.1%
13,CN(C(=O)CSCc1nc(-c2ccc(F)cc2)no1)c1ccc(F)cc1,-1.42%
14,O=C(c1ccccc1Cl)N1CCc2c([nH]c3ccccc23)C1c1ccc2c(c1)OCO2 (stereo unspecified),-14.6%
15,COc1ccc(-c2nn(-c3ccccc3)cc2C(=O)N2CCCCC2)cc1,-1.66%
16,O=C(c1ccccc1)c1ccc(NC2CCCc3ccccc32)c([N+](=O)[O-])c1 (stereo unspecified),-121%
17,CCCCOc1ccc(C(=O)Nc2ccc3c(c2)CCC(=O)N3CCC)cc1,46.1% (active)
18,Cc1ccc(-c2nc(C(=O)N3CCN(c4ccccn4)CC3)cs2)n1C,-26.2%
19,CC(C)c1noc(-c2ccc(OCC(=O)Nc3ccccc3Br)cc2)n1,30.7% (active)
20,COc1ccc(CCNC(=O)Cn2c(=O)n(CC3CCC(C(=O)NC4CCCC4)CC3)c(=O)c3ccccc32)cc1OC (stereo unspecified),16.9%
21,Cc1ccc(C)c(N2CCN(c3nc4ccc(Cl)cc4nc3-n3nc(C)cc3C)CC2)c1,-8.16%
22,Cc1ccc(-n2c(SCC(=O)N3CCOCC3)nnc2-c2cc3ccccc3o2)cc1,-10.7%
23,COc1cc(C)c(CN2CCC(c3cc(=O)[nH]c(C)n3)C2)cc1C (stereo unspecified),8.61%

row,SMILES,inhibition
1,Cc1nc2cccnc2nc1C,-39.7%
2,Cc1ccc(Cn2c(C)c(CNCCC3=CCCCC3)c(C(=O)O)c2C)cc1,-1.85%
3,CC(C(=O)N1c2ccccc2NC(=O)C1(C)C)N1CCCC1c1ccc2c(c1)OCCO2 (stereo unspecified),-221%
4,Cc1ccc(S(=O)(=O)NC2=NC(c3ccccc3)c3cc(Cl)ccc3N2)cc1 (stereo unspecified),43.7% (active)
5,Cc1nc(-c2cccc(S(=O)(=O)Nc3ccccc3C)c2)no1,-3.5%
6,COc1ccc(NC(=O)C(C)c2c(C)n[nH]c2C)cc1 (stereo unspecified),23.5%
7,CNC(=O)Nc1ccc(C2(C(=O)NC3CCCC3)CCC2)cc1,-19.9%
8,COc1ccc2ccccc2c1S(=O)N1CCN(c2ccccc2F)CC1 (stereo unspecified),1.36%
9,Cc1cccc(CC(=O)Nc2c(C)nc3ccccn3c2=O)c1,7.29%
10,O=C1COc2ccccc2N1Cc1noc(-c2ccccc2)n1,11.5%
11,Cc1ccc(-n2cc(-c3noc(C(=O)Nc4ccc(F)cc4C)n3)nn2)cc1,36.9% (active)
12,CSCc1c(C)noc1-c1cc(C)on1,8.31%
13,CC1CCCN(C(=O)c2cc(S(=O)(=O)N3CCCCC3)ccc2Cl)C1 (stereo unspecified),8.5%
14,CCn1c2ccccc2n2c(S(=O)(=O)Cc3ccccc3)nnc12,5.02%
15,COc1ccc(CC(=O)Nc2ccc3c(c2)CN(C(=O)c2ccco2)CC3)cc1,19.1%
16,Cc1ccc(NC(=O)Cc2nc(-c3ccccc3)n[nH]2)cc1,44.3% (active)
17,O=C(Cn1c(=O)n(Cc2ccc3c(c2)OCO3)c(=O)c2ccccc21)NCc1ccco1,33% (active)
18,CCCOc1ccc(CNC(=O)C2CCCN(c3nnc(N4CCCC4=O)s3)C2)cc1 (stereo unspecified),5.69%
19,COC(=O)c1ccccc1NC(=O)Cn1cc(S(=O)(=O)Cc2ccc(C)cc2)c2ccccc21,-13.4%
20,O=C(Cc1cccc2ccccc12)Nc1nc2ccc(F)cc2s1,53.9% (active)
21,CC(=O)C[n+]1cc(-c2ccc(C)cc2)n2c1CCC2,5.82%
22,COc1cc(OC)cc(-c2nnc(NC(=O)c3ccc([N+](=O)[O-])o3)o2)c1,40.1% (active)
23,CC(C)Cc1nc2sc3c(NCc4ccco4)ncnc3c2c2c1CCC2,-21.1%

row,SMILES,inhibition
1,COCCN1C(=O)Cc2c(C)nc(C3(C)CCCN(c4cc(C)ncn4)C3)nc21 (stereo unspecified),-104%
2,Cc1c(-c2noc(-c3cccc(N(C)C)c3)n2)nnn1Cc1cccc(F)c1,-2.61%
3,Cc1ccc(NC(=O)C(OC(=O)c2ccc(S(=O)(=O)N3CCCC3)cc2)c2ccccc2)cc1 (stereo unspecified),0.818%
4,CC1(C)Cc2nc(-c3ccccc3)nc(SCC(=O)Nc3cccc4ccccc34)c2CO1,-6.78%
5,Cc1ccc(CNC(=O)c2cc(=O)nc3sc(N4CCCC(C)C4)nn23)cc1 (stereo unspecified),30.1% (active)
6,O=C(Cn1cc(S(=O)(=O)Cc2ccccc2Cl)c2ccccc21)N1CCCCCC1,-0.265%
7,O=c1c2cnc(N3CCOCC3)nc2ccn1CCc1ccccc1,12.9%
8,O=C(COC(=O)C1CCN(S(=O)(=O)c2c(Cl)cccc2Cl)CC1)Nc1ccc2c(c1)CCC2,11.6%
9,CCC(=O)N1CCc2cc(S(=O)(=O)NC(Cc3ccccc3)C(=O)Nc3ccccc3OC)ccc21 (stereo unspecified),-0.729%
10,Cn1nnc2c1CCN(C(=O)C1CCC1)C2COCc1ccccc1 (stereo unspecified),-10.7%
11,Cc1ccc(NC(=O)c2ccc3c(c2)N(S(C)(=O)=O)CC3)cc1C,-53.8%
12,O=C(NCc1cccnc1-c1ccc(F)cc1)C1CCC1,21.3%
13,CC(=O)CCCSc1ncnc2c1sc1nc(N3CCOCC3)c3c(c12)CC(C)(C)OC3,36.7% (active)
14,Cc1cnc(NC(=O)Cn2cnc3c2c(=O)n(C)c(=O)n3C)s1,30.8% (active)
15,Cc1ccc(S(=O)(=O)Nc2ccc(-c3c[n+]4ccccc4n3C)cc2)cc1,21.2%
16,O=C(Nc1cc(-c2ccccc2)nn1C1CCS(=O)(=O)C1)c1ccccc1F (stereo unspecified),-4.62%
17,COc1ccc(C(=O)CSc2nnc(CC(=O)Nc3ccc(C)cc3)n2C)cc1OC,9.07%
18,CC1CCCN(c2ccc(-c3nc(-c4cccnc4)no3)cc2[N+](=O)[O-])C1 (stereo unspecified),-2.58%
19,CC(=O)CCC(=O)Nc1ccc(-c2nnc3n2CCCCC3)cc1,-1.55%
20,CC(=O)N1CCn2c(nnc2C2CCCN2)C1 (stereo unspecified),12.2%
21,CN1C(=O)C(C)(C)COc2ccc(NS(=O)(=O)c3ccccc3Cl)cc21,0.732%
22,COc1ccc(C2CC(=O)c3cnc(NC(=O)c4cc(OC)c(OC)c(OC)c4)nc3C2)c(OC)c1 (stereo unspecified),24.2%
23,O=C(Nc1nnc(-c2cccc([N+](=O)[O-])c2)o1)C1CCN(S(=O)(=O)c2ccc3c(c2)CCC3)CC1,40.6% (active)

row,SMILES,inhibition
1,CN1C(=O)c2ccccc2C(C(=O)N2CCc3ccccc3C2)C1c1cccs1 (stereo unspecified),25%
2,Cc1ccc(F)cc1NC(=O)CN(C)Cc1ccc2c(c1)OCO2,-0.987%
3,CCc1noc(-c2c(C)cc(C)n2CC(=O)NCc2cccc(F)c2)n1,19.8%
4,O=C(CSc1ncnc2c1oc1ccccc12)NC1CCCC1,29.2%
5,CCNC(=O)c1ccc2c(c1)nc1n2CCN(CC2CCCO2)C1 (stereo unspecified),-93.9%
6,CCOc1ccccc1-c1nc(-c2nnn(Cc3ccccc3)c2C)no1,51.6% (active)
7,CNC(=O)c1cc(-c2ccccc2)c(N2CCOCC2)s1,-0.0877%
8,Cc1ccccc1OCC(=O)Nc1c(C)nc2scc(C)n2c1=O,2.51%
9,Cc1cccc(N2CC(C)Cn3c2nc2c3c(=O)n(CC(=O)OCc3ccccc3)c(=O)n2C)c1 (stereo unspecified),-36.6%
10,COc1ccc(CNC(=O)c2cccc3cccnc23)cc1,-9.33%
11,COc1ccccc1N(Cc1nc2nc(C)cc(C)n2n1)C(=O)c1ccccc1,-0.203%
12,CC(OC(=O)c1cn(-c2ccccc2)nc1-c1cccnc1)C(=O)Nc1cccc(S(=O)(=O)N(C)C)c1 (stereo unspecified),55.1% (active)
13,CNc1nc(C2CCCN(C(=O)C3CCCCC3)C2)nc2c1CNCC2 (stereo unspecified),-11.2%
14,Cc1ccc(N2CCn3c(nc4ccccc43)C2)cc1NS(C)(=O)=O,-304%
15,c1cc(CNCc2ccc3c(c2)OCO3)ccn1,0.888%
16,c1ccc(-c2csc3ncnc(NC4CCCc5ccccc54)c23)cc1 (stereo unspecified),-52.1%
17,O=C(C1CCCCC1)N1CCC(c2nc3c(nnn3Cc3cccc(F)c3)c(=O)[nH]2)CC1,19.3%
18,Cc1ccc(CNC(=O)c2cnn3c4c(cnc23)C(=O)CCC4)cc1,-12.6%
19,COc1cccc(N2CCN(C(=O)Nc3ccc4c(c3)NC(=O)CO4)CC2)c1,69.6% (active)
20,CC(C)N1CCN(C(=O)c2n[nH]c3c2CCCC3)CC1,-5.42%
21,C=C1C(=O)O[C@H]2C=C(C)C=C[C@@]3(C)CC[C@@]1(O)[C@H]23,7.94%
22,Cc1ccc(S(=O)(=O)N(CC(=O)NC(C)c2ccccc2)Cc2ccccc2F)cc1 (stereo unspecified),32.6% (active)
